TGFb SMAD3 inh = inhibitors of TGF-b signaling; Potency, µM (highest dose often 46.1 µM), for the others: top-dose activity, negative = inhibition, usual class: inhibitors; actives 1.2% (n = 410,000); HepG2 CAGA-GFP TGF-b/SMAD3 reporter, GFP fluorescence, 18 h; TGF-beta stimulated, 500 pg/mL final; note: potency is the fitted concentration of half-maximal effect; % is set by controls: 0 for no effect and ±100 for the full control effect; nearly all actives have a fitted effect of over 65% in size
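HEPG2 CAGA-GFP, 1000 cells/well; 2 h settle, 37 C; cpd via pin tool; TGF-b 500 pg/mL final; 18 h, 37 C; GFP imaging ex488/em500-530; %Activity normalised to -TGF-b and +DMSO controls; CRC fit, curve class.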
TDP1 cell CPT = growth inhibition of DT40 Tdp1-/-;hTDP1 cells with camptothecin (screen for TDP1 inhibitors). Potency, µM (titrated, usually from 46.2 µM), without a hit: at the top dose activity change, negative = growth inhibition, usual class: inhibitors. chicken DT40 Tdp1-/-;hTDP1 cells + 20 nM CPT, ATP luminescence, 48 h. actives 12% (n = 420,000); note: potency is the fitted concentration of half-maximal effect; % is set by controls: 0 for no effect and ±100 for the full control effect; nearly all actives have a fitted effect of over 55% in size
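Chicken DT40 Tdp1-/- cells complemented with human TDP1, 400 cells/well, exposed to compounds plus 20 nM camptothecin for at least 48 h at 37 C; viability read as ATP content by CellTiter-Glo luminescence.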
TDP1 block = blocks human tyrosyl-DNA phosphodiesterase 1; Q9NUW8; recombinant TDP1, AlphaScreen DNA substrate cleavage; Potency, µM (doses to about 130 µM), for inactives: at the highest dose activity change, negative = inhibition, hits mostly inhibitors; actives 0.28% (n = 350,000); note: potency is the fitted concentration of half-maximal effect; % is set by controls: 0 for no effect and ±100 for the full control effect; nearly all actives have a fitted effect of over 40% in size
Target sequence (Q9NUW8 whole entry, looked up): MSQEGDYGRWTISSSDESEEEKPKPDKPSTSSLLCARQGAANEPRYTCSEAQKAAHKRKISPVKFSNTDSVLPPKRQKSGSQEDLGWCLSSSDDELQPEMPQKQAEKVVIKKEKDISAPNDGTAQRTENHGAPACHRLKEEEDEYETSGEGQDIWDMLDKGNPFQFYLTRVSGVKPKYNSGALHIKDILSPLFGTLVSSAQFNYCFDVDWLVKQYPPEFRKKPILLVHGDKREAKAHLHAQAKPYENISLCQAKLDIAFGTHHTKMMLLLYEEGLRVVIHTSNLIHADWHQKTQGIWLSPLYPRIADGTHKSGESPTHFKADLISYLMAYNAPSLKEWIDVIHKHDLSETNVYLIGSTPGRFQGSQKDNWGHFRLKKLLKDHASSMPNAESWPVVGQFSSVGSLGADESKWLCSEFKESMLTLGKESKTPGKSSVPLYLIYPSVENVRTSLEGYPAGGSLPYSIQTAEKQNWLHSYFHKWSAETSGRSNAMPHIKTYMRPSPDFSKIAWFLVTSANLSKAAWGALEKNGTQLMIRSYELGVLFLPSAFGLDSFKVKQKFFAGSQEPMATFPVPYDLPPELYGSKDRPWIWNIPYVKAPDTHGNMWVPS
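Here, a 5' biotin and 3' phosphotyrosine-FITC DNA oligonucleotide reports Tdp1 activity: intact substrate bridges AlphaScreen beads, while cleavage leaves a 3' phosphate and drops signal. All incubations at room temperature.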
TDP1 cell noCPT = qHTS for Inhibitors of human tyrosyl-DNA phosphodiesterase 1 (TDP1): qHTS in cells in absence of CPT; AID 686978, 2013; actives 15% (n = 420,000); DT40 Tdp1-/- hTDP1 cells, no CPT, ATP luminescence, 48 h; Potency, µM (titrated, usually from 46.2 µM), for inactives: at the top dose activity change, negative = growth inhibition, hits mostly inhibitors; note: potency is the fitted concentration of half-maximal effect; % is set by controls: 0 for no effect and ±100 for the full control effect; nearly all actives have a fitted effect of over 55% in size
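Cells were dispensed at 400 per well, compounds added by pin tool, plates incubated ≥48 hr at 37 °C, then CellTiter-Glo added for 30 min at room temperature before luminescence reading. Line: DT40 Tdp1-/- complemented with hTDP1; camptothecin omitted.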
IL-1B inflam inh = inhibitors of inflammasome signaling (IL-1 beta secretion) | THP-1 LPS/ATP IL-1B secretion, AlphaLISA, 16 h; stronger effect = lower value | activity change, % at 57.5 µM | actives 4.7% (n = 360,000) | AID 743279; in the data active = activity change below about -50%; inconclusive = mostly about -30% to -49%; note: % is set by controls: 0 for no effect and ±100 for the full control effect
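Secreted IL-1B measured by AlphaLISA bead assay after 16 h compound exposure of THP-1 cells; compounds (final up to 57.5 uM) added 1 h before LPS (250 ng/mL) and ATP (1.25 mM) stimulation; lower signal means less secretion.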
HepG2 viability = kills HepG2 cells in TGF-b inhibitor counter-screen | Potency, µM (highest dose often 46.1 µM), for the others: at the highest dose activity change, negative = cytotoxicity, actives largely listed as cytotoxic | HepG2 CAGA-GFP viability, ATP luminescence, 18 h | actives 0.76% (n = 410,000); note: potency is the fitted concentration of half-maximal effect
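HepG2 CAGA-GFP cells (1000/well, DMEM with 1% FBS) received compound, then TGF-beta at 500 pg/mL final, and were incubated 18 hours at 37 degrees C. Viability was read by CellTiter-Glo luminescence. Media-only wells were set as complete cell-killing and DMSO as no toxicity.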
* marks the source's active call; other numbers are inactive results; ? = inconclusive; · = not tested or not shown; [ ] = another dose, or the depositor's remark. The list is not random: actives were taken first. Their share in the collection is about 18%. Unless noted, calls come from the whole dose curve; as a rule, active = well fitted curve in the direction sought with a large enough effect; inconclusive = small, poorly fitted or top-dose-only effect, or another doubt; inactive = no such curve, though single readings can be large; an effect the other way counts as inactive or inconclusive.

SMILES | TGFb SMAD3 inh | TDP1 cell CPT | TDP1 block | TDP1 cell noCPT | IL-1B inflam inh | HepG2 viability
CCCCNC(=O)COC(=O)c1ccc(Cl)c(S(=O)(=O)N2CCCC2)c1 | 13% | -2% | · | -1% | 12 | -23%
O=[N+]([O-])c1ccc(NN=Cc2cccc([N+](=O)[O-])c2)cc1 | -5% | ? | · | ? | ? | -3%
Cc1ccc(S(C)(=O)=O)cc1C(=O)N1CC(C(N)=O)Oc2ccccc21 (stereo unspecified) | -4% | -1% | · | -1% | 17 | 13%
O=C(Nc1ccc(-c2nnc3n2CCCCC3)cc1)c1cc2ccccc2o1 | -1% | ? | 3% | ? | -199* | 9%
Cc1cc(C(F)(F)F)c2sc(N)nc2n1 | -6% | -1% | 0% | -4% | 8 | -3%
Cc1ccccc1NC(=O)Nc1ccc(C(F)(F)F)cc1 | -23% | 9.2µM* | 3% | 8.2µM* | -10 | -19%
COc1ccc(NC(=O)C(C2CC2)n2c(=O)c(-c3cc4ccccc4[nH]3)nc3ccccc32)cc1 (stereo unspecified) | · | 29µM* | · | ? | ? | ·
O=S(=O)(c1ccc2ccccc2c1)N(CC1CO1)c1ccccc1 (stereo unspecified) | 6% | 13µM* | 6% | ? | -8 | 2%
CC(=O)NC(c1cc(Cl)c2ccccc2c1O)C(C)C (stereo unspecified) | -12% | · | -1% | · | · | -15%
CCn1cc(C(=O)OCC(=O)Nc2cc(OC)cc(OC)c2)c(=O)c2ccc(C)nc21 | ? | -2% | 4% | 1% | · | 6%
COc1ccc(NC(=O)c2oc3ccccc3c2CSC)cn1 | -3% | -23% | 8% | ? | -28 | -6%
COc1ccc(C(NC(=O)C2CCN(CCOc3ccc(Cl)cc3Cl)CC2)c2ccccn2)cc1 (stereo unspecified) | ? | ? | · | 23µM* | -56* | -107%
CCC(CC)C(=O)NCCc1cc2ccc(C)cc2[nH]c1=O | 10% | -1% | 0% | -26% | 10 | 5%
CCN1CCN(CCCNC(=O)CCc2nc(-c3ccc(OC)cc3)no2)CC1 | 11% | -13% | -3% | 3% | 27 | -1%
CC(=O)NCCc1nc2cc(NC(=O)c3ccc([N+](=O)[O-])cc3)ccc2n1C | 16% | -1% | · | -5% | 44 | -35%
Clc1ccc(C=NN2CCCCCC2)cc1Cl | -2% | 3% | · | -22% | -5 | 3%
CCOc1ccc(NC(=O)CSc2oc(-c3ccc(F)cc3)nc2S(=O)(=O)c2ccc(C)cc2)cc1 | -12% | 5.8µM* | -3% | 6.5µM* | · | -3%
COc1ccc(-c2c3c(=O)n(C)c(=O)n(C)c3cn2-c2cc(OC)ccc2OC)cc1 | 0% | ? | 10% | 23µM* | -9 | 39%
CSc1ccccc1OCc1cc(C(=O)N(C)Cc2ccc(C)o2)no1 | 7% | 16µM* | 6% | ? | -67* | 1%
Cc1ccc(-c2cc(-c3ccc(C)o3)nc(N)c2C#N)cc1 | 28% | 15µM* | 8% | ? | -6 | 1%
Brc1ccc(/C=N/Nc2nncc(-c3ccccc3)n2)o1 | · | · | 1% | · | · | ·
CCN(c1ccccc1)S(=O)(=O)c1ccc(C(=O)Nc2cccc(C)n2)cc1 | -25% | 23µM* | 0% | 12µM* | ? | -32%
COc1ccc(S(=O)(=O)N2CCOCC2)cc1 | ? | 0% | 0% | -3% | · | 0%
COc1ccccc1NC(=O)Cn1nc(-c2ccc(C)cc2)c2c(c1=O)CCCC2 | -1% | ? | 2% | ? | · | 8%
COc1ccc(-c2csc3nc(C(C)(C)C)oc(=O)c23)cc1OC | -3% | -26% | 4% | ? | 15 | -17%
SMILES | TGFb SMAD3 inh | TDP1 cell CPT | TDP1 block | TDP1 cell noCPT | IL-1B inflam inh | HepG2 viability
O=C(CNc1cc(S(=O)(=O)N2CCOCC2)ccc1N1CCCC1)Nc1ccc(Cl)cc1F | -1% | ? | · | 13µM* | ? | -2%
CC(C)C[C@H](NC(=O)c1[nH]cnc1C(=O)N[C@@H](C)c1ccccc1)C(=O)OCc1ccccc1 | ? | 29µM* | -1% | 26µM* | 24 | -54%
CCN(CC)C(=O)COc1ccc(/C=N/NC(=O)c2cc(-c3ccccc3OC)nc3ccccc23)cc1OC | 2% | ? | · | ? | · | 4%
Nc1ccc[n+](CC(=O)c2ccc(F)cc2)c1 | 103% | 14µM* | · | 10µM* | · | -82%
C[C@@H]1CC=C[C@H]2[C@H]1C(=O)N(Cc1ccccc1)[C@H]2c1ccc(-c2cc3ccccc3s2)cc1F | -16% | 16µM* | -2% | 15µM* | 29 | 5%
COc1ccc(-c2cccc3c2C2CC3CCN2C(=O)OCc2ccccc2)cc1 (stereo unspecified) | ? | ? | · | ? | -20 | -29%
O=C(Nc1nc(-c2ccncc2)cs1)C1c2ccccc2Oc2ccccc21 | -47% | 21µM* | 7% | 13µM* | 9 | -17%
C=CCSc1nnc(NC(=O)CSc2nc3ccccc3o2)s1 | -1% | 23µM* | 3% | ? | 0 | 4%
CCOCCOc1cccc(C(=O)NC(C)c2ccc3ccccc3c2)c1 (stereo unspecified) | -19% | -26% | · | -24% | -18 | -4%
COc1ccc(N2CCN(C(=O)CSc3nnc4c(C)cc5ccccc5n34)CC2)cc1 | 0% | 16µM* | 2% | 13µM* | 16 | 3%
Cc1ccc2nc(-c3ccc(NC(=S)NCC(C)(C)CN(C)C)cc3)sc2c1 | 15% | 6.5µM* | · | 6.5µM* | 0 | -25%
O=C(NC1=C(NC2CCS(=O)(=O)C2)C(=O)c2ccccc2C1=O)c1ccccc1 (stereo unspecified) | ? | 2.1µM* | 2% | 2.3µM* | -93* | -117%
CCC(Oc1ccc(F)cc1)C(=O)Nc1nc2c(s1)CCCC2 (stereo unspecified) | 0% | ? | 1% | 16µM* | · | 1%
COc1ccc(-c2ccc(C3C4C=CCC(C)C4C(=O)N3Cc3ccccc3)c(F)c2)cc1 (stereo unspecified) | -13% | · | 8% | · | · | 2%
COCCCNC(=O)C(=O)NCC(c1ccc2c(c1)OCO2)N1CCOCC1 (stereo unspecified) | -1% | 8% | 2% | ? | · | -29%
Cc1nnc(N/N=C/c2ccc(-c3ccccc3F)o2)n1N | ? | ? | 8% | -7% | -18 | -96%
Cc1nn(CCCC(=O)NCc2ccc(OC(C)C)cc2)c(=O)c2c1sc1ccccc12 | 26% | ? | 3% | ? | · | 4%
COc1ccc(Br)cc1CNC(=O)C1COc2ccccc2C1 (stereo unspecified) | -13% | -21% | 3% | -29% | · | -13%

Screens: PubChem, National Center for Advancing Translational Sciences (NCATS)
